According to PubChem BioAssay (NCATS):
Values without a mark were called inactive. Inconclusive results are not listed. Calls of active or inactive are those of the source. Calls follow the shape of the dose curve; as a rule, active = well fitted inhibition curve with a large enough effect; inconclusive = small, poorly fitted or top-dose-only effect; inactive = flat fitted curve, though single readings scatter.

The compounds below were run against Phospholipid hydroperoxide glutathione peroxidase GPX4 (Homo sapiens) (UniProt P36969) (assay: Primary qHTS Assay for Inhibitors of Recombinant Selenoprotein Glutathione Peroxidase 4 (GPX4) (AID 1845192; also: nearly all actives have a fitted effect of over 65% in size; as to activity change, negative = inhibition: % is scaled to controls: 0 for no effect and ±100 for the full control effect)). Settings: recombinant GPX4, GR-coupled NADPH fluorescence, 15 min; series mostly up to 50 µM; activity change, negative = inhibition: at the top concentration.
Phospholipid hydroperoxide glutathione peroxidase GPX4 (Homo sapiens), sequence (P36969 whole entry, looked up): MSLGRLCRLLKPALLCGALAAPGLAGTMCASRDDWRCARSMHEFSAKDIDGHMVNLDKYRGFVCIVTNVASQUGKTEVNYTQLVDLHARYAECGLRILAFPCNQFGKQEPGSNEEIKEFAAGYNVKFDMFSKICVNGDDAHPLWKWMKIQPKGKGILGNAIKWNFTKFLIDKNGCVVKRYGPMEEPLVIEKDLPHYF
In short: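 NADPH consumption, followed by fluorescence at 340/450 nm between 0 and 15 min, reports GPX4 activity via coupled glutathione reductase (100 nM). Enzyme 200 nM was pre-exposed to compound 30 min; 0.5 mM cumene hydroperoxide and 1 mM GSH served as substrates.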
Potency is read from the fitted curve at half-maximal effect.

SMILES | activity change, negative = inhibition | Potency | outcome
C=CC(C)(C)c1[nH]c2ccccc2c1C[C@@H]1NC(=O)[C@H](C)NC1=O | -1.64% [at 27.8 µM] | – | –
COc1ccc(NC(=O)C2C[C@H](C)CC[C@H]2C(C)C)cc1 (stereo partly drawn) | 3.45% | – | –
COCCCNC(=O)c1ccc(Cn2c(=O)c3ccccc3n(Cc3ccc(C(C)C)cc3)c2=O)cc1 | 0.193% | – | –
Cc1nc2ccc(-n3ncc(C(=O)c4cc5ccccc5[nH]4)c3N)cc2[nH]1 | – | inactive | –
N#Cc1ccc(COc2ccc(-c3cccc4nc(NC(=O)C5CC5)nn34)cc2)cn1 | 12.1% | – | –
C=C1CC(=O)C2OC2(C)CC2OC(=O)C(=C)C2C(O)C1OC(=O)/C(C)=C\C (stereo not drawn) | -10.7% [at 27.8 µM] | – | –
Cc1cc(C)nc(SCC(=O)Nc2ncc(Cc3cccc4ccccc34)s2)n1 | -10.3% | – | –
COc1ccc(CN2CCN(CCCSc3cc(C(C)(C)C)c(O)c(C(C)(C)C)c3)CC2)c(OC)c1OC | -11.4% [at 15.3 µM] | – | –
CCOC(=O)C1(CCOc2ccccc2)CCN(Cc2ccc(O)c(Cl)c2)CC1 | -7.43% | – | –
COc1cc(C(C)=O)c(OC)c2c1OC(C)(C)C=C2 | -1.66% | – | –
Cn1ncc(Cl)c1-c1cc(C(=O)N[C@H](CN)Cc2ccc(F)c(F)c2)sc1Cl | – | inactive | –
C=C(CCC1C(C)(O)CCC2C(C)(C)C(O)CCC12C)C(O)CO (stereo not drawn) | -5.92% [at 27.8 µM] | – | –
C=C1CC[C@H]2C(=C)CC[C@H]3C(=C)C(=O)O[C@@H]3[C@@H]12 | -0.538% | – | –
C=C1C(=O)OC2/C=C(\COC(C)=O)CC/C=C(\C=O)CC(OC(=O)C(C)CC)C12 (stereo not drawn) | – | – | inactive [at 27.8 µM]
C=C[C@]1(C)C[C@H](O)[C@H]2C(=C)C(=O)O[C@@H]2[C@H]1C(=C)CO | – | – | inactive
Cc1ccc(NC(=O)N2CCN(c3nc(N)nc4sc(-c5cccnc5)nc34)CC2)cc1 | – | 2550 nM (active) | –
C/C=C(/C=C(C)/C=C/C=C/C=C(\C)C(=O)C12OC1C(O)(CCO)NC2=O)C(=O)OC (stereo not drawn) | -5.63% [at 27.8 µM] | – | –
Nc1cccc(CNC(=O)c2ccc(Oc3ccc(OCc4cccc(F)c4)cc3)nc2)c1 | -12.4% | – | –
Cc1nc2c(C(F)(F)F)cccc2nc1-c1ccc(-c2cccc(S(C)(=O)=O)c2)cc1 | 0.1% | – | –
NC(N)=N/N=C/c1ccccc1Cl | – | – | inactive

SMILES | activity change, negative = inhibition | Potency | outcome
C=C(C)Cn1c(SCC(=O)c2cccs2)nc2sc3c(c2c1=O)CCCC3 | 1.64% | – | –
CC(=O)O[C@@H]1CC[C@@]2(C)C(CC[C@]3(C)C2[C@H](O)C=C2[C@H]4[C@@H](C)[C@H](C)CC[C@]4(C)CC[C@]23C)[C@@]1(C)C(=O)O (stereo partly drawn) | -10.1% [at 27.8 µM] | – | –
CCS(=O)c1nc(-c2cccc(OCc3ccccc3)c2)cc(C(F)(F)F)n1 (stereo not drawn) | -5.87% | – | –
O=C(O)C1=CO[C@@H](O[C@@H]2O[C@H](CO)[C@@H](O)[C@H](O)[C@H]2O)[C@@H]2C(CO)=CC[C@H]12 | – | inactive | –
C=CC(=O)N1CCCN(c2cc(NCCC(=O)O)nc(-c3ccccn3)n2)CC1 | -11.3% | – | –
Cc1ccc(C2(C(=O)N3CCC(n4nc(-c5ccccc5)oc4=O)CC3)CC2)cc1 | -5.98% | – | –
C=C1CC2OC(=O)C(=C)C2C(OC(=O)/C(C)=C\C)CC2(C)OC1=CC2=O (stereo not drawn) | 3.24% [at 27.8 µM] | – | –
C=C1C(=O)OC2CC(C)C(CCC(C)=O)=CCC12 (stereo not drawn) | – | – | inactive
Fc1ccc(-c2cncc(CN3CCN(c4cccc5c4OCCO5)CC3)c2)cc1 | -7.88% | – | –
CC(=O)c1ccc2c(c1)[C@H](NC(=O)c1ccc(F)c(Cl)c1)[C@H](O)C(C)(C)O2 | 7.95% | – | –
CC(=O)OC[C@]12[C@H](OC(C)=O)[C@H](OC(=O)c3ccccc3)[C@@H]3[C@@H](OC(C)=O)[C@]1(OC3(C)C)[C@H](C)C[C@H](OC(C)=O)[C@@H]2OC(=O)c1ccccc1 | -21.1% [at 15.3 µM] | – | –
COc1ccc2c(NC(=O)Nc3cccc(C(F)(F)F)n3)ccnc2c1 | 1.74% | – | –
CC(C)c1cc(-c2ccc(F)c3ccccc23)nc(N)n1 | 1.95% | – | –
COc1c(C(O)CC(C)C)ccc2c1C(=O)OCc1cc(C)cc(O)c1O2 (stereo not drawn) | -4.56% [at 27.8 µM] | – | –
CC(=O)NC[C@H]1CN(c2ccc(N3CCSCC3)c(F)c2)C(=O)O1 | 1.14% | – | –
C=C(C)C(=O)O[C@H]1C[C@@](C)(O)C2(O)CCC(C)(/C=C3/OC(=O)C(COC)=C31)O2 (stereo partly drawn) | -9.7% [at 27.8 µM] | – | –
Cc1ccc(C(C)C)c(O[C@@H]2O[C@H](CO)[C@@H](O)[C@H](O)[C@H]2O)c1 | -22.5% [at 27.8 µM] | – | –
C[C@H](CN(C)C)Oc1nc(Nc2cc3cccc(Cl)c3cn2)cnc1C#N | – | inactive | –
CCCCCCCCC(=O)N[C@H](CN1CCCC1)[C@H](O)c1ccc2c(c1)OCCO2 | -11.5% | – | –

These compounds were tested against Luciferin 4-monooxygenase (Photinus pyralis) (UniProt P08659) (assay: Primary firefly luciferase (FLuc) qHTS assay for identification of artifact compounds. (AID 1845220; also: nearly all actives have a fitted effect of over 60% in size;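 as to activity change, negative = inhibition: plate controls were DMSO vehicle for no effect and no enzyme for full effect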)). Settings: purified firefly luciferase, luminescence, 5 min; series mostly up to 54.1 µM; activity change, negative = inhibition: at the top concentration.
In short: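 Cell-free, 1536-well qHTS. Buffer pH 7.6 with 0.01% Tween-20 and 0.05% BSA; 10 uM D-luciferin, 10 uM ATP; 10 nM P. pyralis luciferase; luminescence after 5 min.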

SMILES | activity change, negative = inhibition | outcome | Potency
C=CC(C)(C)c1[nH]c2ccccc2c1C[C@@H]1NC(=O)[C@H](C)NC1=O | -7.06% | – | –
COc1ccc(NC(=O)C2C[C@H](C)CC[C@H]2C(C)C)cc1 (stereo partly drawn) | – | inactive | –
COCCCNC(=O)c1ccc(Cn2c(=O)c3ccccc3n(Cc3ccc(C(C)C)cc3)c2=O)cc1 | 0.56% | – | –
Cc1nc2ccc(-n3ncc(C(=O)c4cc5ccccc5[nH]4)c3N)cc2[nH]1 | – | – | 3380 nM (active)
N#Cc1ccc(COc2ccc(-c3cccc4nc(NC(=O)C5CC5)nn34)cc2)cn1 | 0.492% | – | –
C=C1CC(=O)C2OC2(C)CC2OC(=O)C(=C)C2C(O)C1OC(=O)/C(C)=C\C (stereo not drawn) | – | inactive | –
Cc1cc(C)nc(SCC(=O)Nc2ncc(Cc3cccc4ccccc34)s2)n1 | – | inactive | –
COc1ccc(CN2CCN(CCCSc3cc(C(C)(C)C)c(O)c(C(C)(C)C)c3)CC2)c(OC)c1OC | 3.48% [at 11.6 µM] | – | –
CCOC(=O)C1(CCOc2ccccc2)CCN(Cc2ccc(O)c(Cl)c2)CC1 | – | inactive | –
COc1cc(C(C)=O)c(OC)c2c1OC(C)(C)C=C2 | -5.84% | – | –
Cn1ncc(Cl)c1-c1cc(C(=O)N[C@H](CN)Cc2ccc(F)c(F)c2)sc1Cl | 3.14% | – | –
C=C(CCC1C(C)(O)CCC2C(C)(C)C(O)CCC12C)C(O)CO (stereo not drawn) | -11.8% | – | –
C=C1CC[C@H]2C(=C)CC[C@H]3C(=C)C(=O)O[C@@H]3[C@@H]12 | 1.35% | – | –
C=C1C(=O)OC2/C=C(\COC(C)=O)CC/C=C(\C=O)CC(OC(=O)C(C)CC)C12 (stereo not drawn) | – | inactive [at 25.7 µM] | –
C=C[C@]1(C)C[C@H](O)[C@H]2C(=C)C(=O)O[C@@H]2[C@H]1C(=C)CO | -3.27% | – | –
Cc1ccc(NC(=O)N2CCN(c3nc(N)nc4sc(-c5cccnc5)nc34)CC2)cc1 | -2.65% | – | –
C/C=C(/C=C(C)/C=C/C=C/C=C(\C)C(=O)C12OC1C(O)(CCO)NC2=O)C(=O)OC (stereo not drawn) | 2.95% [at 25.7 µM] | – | –
Nc1cccc(CNC(=O)c2ccc(Oc3ccc(OCc4cccc(F)c4)cc3)nc2)c1 | -4.25% | – | –
Cc1nc2c(C(F)(F)F)cccc2nc1-c1ccc(-c2cccc(S(C)(=O)=O)c2)cc1 | -4.11% | – | –
NC(N)=N/N=C/c1ccccc1Cl | 1.13% | – | –

SMILES | activity change, negative = inhibition | outcome | Potency
C=C(C)Cn1c(SCC(=O)c2cccs2)nc2sc3c(c2c1=O)CCCC3 | – | inactive | –
CC(=O)O[C@@H]1CC[C@@]2(C)C(CC[C@]3(C)C2[C@H](O)C=C2[C@H]4[C@@H](C)[C@H](C)CC[C@]4(C)CC[C@]23C)[C@@]1(C)C(=O)O (stereo partly drawn) | 2.31% [at 25.7 µM] | – | –
CCS(=O)c1nc(-c2cccc(OCc3ccccc3)c2)cc(C(F)(F)F)n1 (stereo not drawn) | -5.45% | – | –
O=C(O)C1=CO[C@@H](O[C@@H]2O[C@H](CO)[C@@H](O)[C@H](O)[C@H]2O)[C@@H]2C(CO)=CC[C@H]12 | – | inactive | –
C=CC(=O)N1CCCN(c2cc(NCCC(=O)O)nc(-c3ccccn3)n2)CC1 | -5.13% | – | –
Cc1ccc(C2(C(=O)N3CCC(n4nc(-c5ccccc5)oc4=O)CC3)CC2)cc1 | -13.2% | – | –
C=C1CC2OC(=O)C(=C)C2C(OC(=O)/C(C)=C\C)CC2(C)OC1=CC2=O (stereo not drawn) | – | inactive | –
C=C1C(=O)OC2CC(C)C(CCC(C)=O)=CCC12 (stereo not drawn) | 4.27% | – | –
Fc1ccc(-c2cncc(CN3CCN(c4cccc5c4OCCO5)CC3)c2)cc1 | 1.88% | – | –
CC(=O)c1ccc2c(c1)[C@H](NC(=O)c1ccc(F)c(Cl)c1)[C@H](O)C(C)(C)O2 | -8.98% | – | –
CC(=O)OC[C@]12[C@H](OC(C)=O)[C@H](OC(=O)c3ccccc3)[C@@H]3[C@@H](OC(C)=O)[C@]1(OC3(C)C)[C@H](C)C[C@H](OC(C)=O)[C@@H]2OC(=O)c1ccccc1 | – | inactive [at 25.7 µM] | –
COc1ccc2c(NC(=O)Nc3cccc(C(F)(F)F)n3)ccnc2c1 | 1.87% | – | –
CC(C)c1cc(-c2ccc(F)c3ccccc23)nc(N)n1 | 1.44% | – | –
COc1c(C(O)CC(C)C)ccc2c1C(=O)OCc1cc(C)cc(O)c1O2 (stereo not drawn) | 2.78% | – | –
CC(=O)NC[C@H]1CN(c2ccc(N3CCSCC3)c(F)c2)C(=O)O1 | – | inactive | –
C=C(C)C(=O)O[C@H]1C[C@@](C)(O)C2(O)CCC(C)(/C=C3/OC(=O)C(COC)=C31)O2 (stereo partly drawn) | 3.23% | – | –
Cc1ccc(C(C)C)c(O[C@@H]2O[C@H](CO)[C@@H](O)[C@H](O)[C@H]2O)c1 | -9.52% | – | –
C[C@H](CN(C)C)Oc1nc(Nc2cc3cccc(Cl)c3cn2)cnc1C#N | -3.34% | – | –
CCCCCCCCC(=O)N[C@H](CN1CCCC1)[C@H](O)c1ccc2c(c1)OCCO2 | – | inactive | –
